About 2,000 (36%) of roughly 5,500 compounds were called active. Roughly 18% stayed inconclusive and do not appear here. Rule as the data show it: active = normalized growth mostly below about 0.91 (no sharp cut-off); inconclusive = no clear call, values can overlap the other calls; inactive = mostly above about 0.92. Some of the results follow.
Assay: chemical genetic growth profiling, strain panel (AID 1159580);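 also: tested at 20 µM; growth read once vehicle control cultures reached saturation at 30 °C; 1 = growth at the plate median or of vehicle wells; lower values mean less growth of the strain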
Details: growth OD
[1] = S. cerevisiae deletion strains, locus YAL013W, strain DEP1, active compounds read low
[2] = S. cerevisiae deletion strains, locus YGR078C, strain PAC10, active compounds read low
[3] = S. cerevisiae deletion strains, locus YMR263W, strain SAP30, active compounds read low
[4] = S. cerevisiae deletion strains, locus YMR307W, strain GAS1, active compounds read low
[5] = S. cerevisiae deletion strains, locus YNL153C, strain GIM3, active compounds read low
[6] = S. cerevisiae deletion strains, locus YNL322C, strain KRE1, active compounds read low

Measured: normalized growth

CCOC(=O)c1c(Nc2ccccc2)sc([N+](=O)[O-])c1N
inactive: [1] 0.941 | S. cerevisiae deletion strains, locus YBR229C, strain ROT2, active compounds read low 1.01 | S. cerevisiae deletion strains, locus YDL101C, strain DUN1, active compounds read low 1.02 | S. cerevisiae deletion strains, locus YDR150W, strain NUM1, active compounds read low 0.969 | S. cerevisiae deletion strains, locus YEL061C, strain CIN8, active compounds read low 0.985 | [2] 0.985 | S. cerevisiae deletion strains, locus YHR030C, strain SLT2, active compounds read low 0.743 | S. cerevisiae deletion strains, locus YHR087W, strain rtc3, active compounds read low 0.98 | S. cerevisiae deletion strains, locus YJR043C, strain POL32, active compounds read low 0.956 | S. cerevisiae deletion strains, locus YJR075W, strain HOC1, active compounds read low 0.949 | S. cerevisiae deletion strains, locus YKL190W, strain CNB1, active compounds read low 0.977 | S. cerevisiae deletion strains, locus YLR039C, strain RIC1, active compounds read low 0.964 | S. cerevisiae deletion strains, locus YLR058C, strain SHM2 (second series), active compounds read low 1 | S. cerevisiae deletion strains, locus YLR262C, strain YPT6, active compounds read low 0.965 | S. cerevisiae deletion strains, locus YML094W, strain GIM5, active compounds read low 0.961 | S. cerevisiae deletion strains, locus YMR219W, strain ESC1, active compounds read low 0.998 | [3] 0.931 | [5] 0.986 | S. cerevisiae deletion strains, locus YNL298W, strain CLA4 (second series), active compounds read low 0.917 | [6] 0.985 | S. cerevisiae deletion strains, locus YNR030W, strain Alg12, active compounds read low 0.952 | S. cerevisiae deletion strains, locus YPL055C, strain LGE1, active compounds read low 0.846 | S. cerevisiae deletion strains, locus YPR135W, strain CTF4, active compounds read low 0.783 | S. cerevisiae strains, strain wild type, active compounds read low 0.977
active: S. cerevisiae deletion strains, locus YLR085C, strain ARP6, active compounds read low 0.762 | [4] 0.66 | S. cerevisiae deletion strains, locus YPL241C, strain CIN2, active compounds read low 0.849

C#CCN1C(C)=C(C(=O)OC)C(c2cccc([N+](=O)[O-])c2)C(C(=O)OCC)=C1C (configuration not stated)
inactive: [1] 1.01 | S. cerevisiae deletion strains, locus YAL040C, strain CLN3, active compounds read low 0.971 | S. cerevisiae deletion strains, locus YCL061C, strain MRC1 (second series), active compounds read low 1 | S. cerevisiae deletion strains, locus YDR363W, strain ESC2, active compounds read low 1.01 | S. cerevisiae deletion strains, locus YER002W, strain NOP16, active compounds read low 1.02 | [2] 0.996 | [3] 1.02 | [4] 0.998 | S. cerevisiae deletion strains, locus YNL128W, strain TEP1, active compounds read low 1.03 | [5] 0.988 | S. cerevisiae deletion strains, locus YNL175C, strain NOP13, active compounds read low 1.04 | S. cerevisiae deletion strains, locus YNL197C, strain WHI3, active compounds read low 1.03 | S. cerevisiae deletion strains, locus YNL224C, strain SQS1, active compounds read low 1 | [6] 1 | S. cerevisiae deletion strains, locus YOR083W, strain WHI5 (second series), active compounds read low 1.04

— PubChem BioAssay AID1159580 (chemical genetic matrix, 2015)
